Results reported in PubChem BioAssay AID1159580 (chemical genetic matrix, 2015).
About 2,000 (36%) of roughly 5,500 compounds were called active. About 18% were inconclusive and are not listed. This is one part of the list. Values without a mark were called inactive. Cut-off read from the data, not from the text of the source: active = normalized growth mostly below about 0.91 (no sharp cut-off); inconclusive = no clear call, values can overlap the other calls; inactive = mostly above about 0.92.

Experiment: chemical genetic growth profiling, strain panel (AID 1159580);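 note: tested at 20 µM; growth read once vehicle control cultures reached saturation at 30 °C; 1 = growth at the plate median or of vehicle wells; lower values mean less growth of the strain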
Details: growth OD

CC(C)(C)CC(C)(C)c1ccc(O)c(Cc2ccc(Cl)cc2Cl)c1
normalized growth (S. cerevisiae deletion strains, locus YJR075W, strain HOC1, hits give low values): 1.01
normalized growth (S. cerevisiae deletion strains, locus YKL009W, strain mrt4, hits give low values): 1.01
normalized growth (S. cerevisiae deletion strains, locus YKL068W, hits give low values): 1.02
normalized growth (S. cerevisiae deletion strains, locus YKL085W, strain MDH1 (second series), hits give low values): 1.01
normalized growth (S. cerevisiae deletion strains, locus YKL085W, strain MDH1, hits give low values): 1.01
normalized growth (S. cerevisiae deletion strains, locus YKL160W, strain elf1, hits give low values): 1
normalized growth (S. cerevisiae deletion strains, locus YKL190W, strain CNB1, hits give low values): 1
normalized growth (S. cerevisiae deletion strains, locus YKR001C, strain vps1, hits give low values): 1.01
normalized growth (S. cerevisiae deletion strains, locus YKR026C, strain gcn3, hits give low values): 1.02
normalized growth (S. cerevisiae deletion strains, locus YKR091W, strain srl3, hits give low values): 1.02
normalized growth (S. cerevisiae deletion strains, locus YLL001W, strain dnm1, hits give low values): 1.04
normalized growth (S. cerevisiae deletion strains, locus YLL026W, hits give low values): 1.01
normalized growth (S. cerevisiae deletion strains, locus YLL041C, strain sdh2, hits give low values): 1.02
normalized growth (S. cerevisiae deletion strains, locus YLR027C, strain aat2, hits give low values): 1.01
normalized growth (S. cerevisiae deletion strains, locus YLR039C, strain RIC1, hits give low values): 0.985
normalized growth (S. cerevisiae deletion strains, locus YLR058C, strain SHM2, hits give low values): 1.01
normalized growth (S. cerevisiae deletion strains, locus YLR102C, strain apc9, hits give low values): 1.01
normalized growth (S. cerevisiae deletion strains, locus YLR113W, strain HOG1, hits give low values): 1.03
normalized growth (S. cerevisiae deletion strains, locus YLR221C, strain rsa3, hits give low values): 0.995
normalized growth (S. cerevisiae deletion strains, locus YLR258W, strain gsy2, hits give low values): 1.02
normalized growth (S. cerevisiae deletion strains, locus YLR262C, strain YPT6 (second series), hits give low values): 0.981
normalized growth (S. cerevisiae deletion strains, locus YLR262C, strain YPT6, hits give low values): 0.974
normalized growth (S. cerevisiae deletion strains, locus YLR268W, strain sec22, hits give low values): 1.01
normalized growth (S. cerevisiae deletion strains, locus YLR320W, strain mms22, hits give low values): 1.02
normalized growth (S. cerevisiae deletion strains, locus YLR330W, strain CHS5, hits give low values): 0.999
normalized growth (S. cerevisiae deletion strains, locus YLR342W, strain FKS1 (second series), hits give low values): 0.995
normalized growth (S. cerevisiae deletion strains, locus YLR342W, strain FKS1, hits give low values): 1.01
normalized growth (S. cerevisiae deletion strains, locus YLR357W, strain rsc2, hits give low values): 1.05
normalized growth (S. cerevisiae deletion strains, locus YLR370C, strain arc18, hits give low values): 1.03
normalized growth (S. cerevisiae deletion strains, locus YLR371W, strain rom2, hits give low values): 1.01
normalized growth (S. cerevisiae deletion strains, locus YLR384C, strain iki3, hits give low values): 1.03
normalized growth (S. cerevisiae deletion strains, locus YLR418C, strain cdc73, hits give low values): 1.02
normalized growth (S. cerevisiae deletion strains, locus YML016C, strain PPZ1, hits give low values): 1.01
normalized growth (S. cerevisiae deletion strains, locus YML032C, strain rad52, hits give low values): 1.02
normalized growth (S. cerevisiae deletion strains, locus YML120C, strain ndi1, hits give low values): 1
normalized growth (S. cerevisiae deletion strains, locus YML124C, strain tub3, hits give low values): 1.02
normalized growth (S. cerevisiae deletion strains, locus YMR058W, strain fet3, hits give low values): 1.01
normalized growth (S. cerevisiae deletion strains, locus YMR078C, strain ctf18, hits give low values): 1.01
normalized growth (S. cerevisiae deletion strains, locus YMR125W, strain sto1, hits give low values): 1.02
normalized growth (S. cerevisiae deletion strains, locus YMR129W, hits give low values): 0.998
normalized growth (S. cerevisiae deletion strains, locus YMR205C, strain PFK2, hits give low values): 1.01
normalized growth (S. cerevisiae deletion strains, locus YMR223W, strain ubp8, hits give low values): 1.01
normalized growth (S. cerevisiae deletion strains, locus YMR231W, strain pep5, hits give low values): 1.03
normalized growth (S. cerevisiae deletion strains, locus YMR263W, strain SAP30, hits give low values): 0.998
normalized growth (S. cerevisiae deletion strains, locus YMR307W, strain GAS1, hits give low values): 0.972
normalized growth (S. cerevisiae deletion strains, locus YNL067W, strain RPL9B, hits give low values): 1.01
normalized growth (S. cerevisiae deletion strains, locus YNL071W, strain lat1, hits give low values): 1.03
normalized growth (S. cerevisiae deletion strains, locus YNL128W, strain TEP1, hits give low values): 1.02
normalized growth (S. cerevisiae deletion strains, locus YNL153C, strain GIM3, hits give low values): 1
normalized growth (S. cerevisiae deletion strains, locus YNL183C, strain NPR1, hits give low values): 0.973
normalized growth (S. cerevisiae deletion strains, locus YNL209W, strain ssb2, hits give low values): 1.02
normalized growth (S. cerevisiae deletion strains, locus YNL233W, strain BNI4, hits give low values): 1.01
normalized growth (S. cerevisiae deletion strains, locus YNL248C, strain rpa49, hits give low values): 1.01
normalized growth (S. cerevisiae deletion strains, locus YNL250W, strain rad50, hits give low values): 1.02
normalized growth (S. cerevisiae deletion strains, locus YNL271C, strain bni1, hits give low values): 1.02
normalized growth (S. cerevisiae deletion strains, locus YNL298W, strain CLA4, hits give low values): 1.03
normalized growth (S. cerevisiae deletion strains, locus YNL307C, strain MCK1, hits give low values): 1.02
normalized growth (S. cerevisiae deletion strains, locus YNL322C, strain KRE1 (second series), hits give low values): 1.02
normalized growth (S. cerevisiae deletion strains, locus YNR049C, strain mso1, hits give low values): 1.02
normalized growth (S. cerevisiae deletion strains, locus YNR052C, strain pop2, hits give low values): 1.01
normalized growth (S. cerevisiae deletion strains, locus YOL006C, strain TOP1, hits give low values): 0.836
normalized growth (S. cerevisiae deletion strains, locus YOL012C, strain htz1): 0.945
normalized growth (S. cerevisiae deletion strains, locus YOL147C, strain pex11, hits give low values): 1.02
normalized growth (S. cerevisiae deletion strains, locus YOR001W, strain rrp6, hits give low values): 1.01
normalized growth (S. cerevisiae deletion strains, locus YOR061W, strain CKA2, hits give low values): 1.01
normalized growth (S. cerevisiae deletion strains, locus YOR069W, strain VPS5, hits give low values): 1.01
normalized growth (S. cerevisiae deletion strains, locus YOR070C, strain gyp1, hits give low values): 1.01
normalized growth (S. cerevisiae deletion strains, locus YOR080W, strain dia2, hits give low values): 1.03
normalized growth (S. cerevisiae deletion strains, locus YOR083W, strain WHI5, hits give low values): 0.989
normalized growth (S. cerevisiae deletion strains, locus YOR106W, strain vam3, hits give low values): 0.988
normalized growth (S. cerevisiae deletion strains, locus YOR136W, strain idh2, hits give low values): 1.02
normalized growth (S. cerevisiae deletion strains, locus YOR144C, strain elg1, hits give low values): 1.01
normalized growth (S. cerevisiae deletion strains, locus YOR184W, strain ser1, hits give low values): 1.01
normalized growth (S. cerevisiae deletion strains, locus YOR231W, strain MKK1, hits give low values): 1.03
normalized growth (S. cerevisiae deletion strains, locus YOR265W, strain rbl2, hits give low values): 1.01
normalized growth (S. cerevisiae deletion strains, locus YOR270C, strain vph1, hits give low values): 0.766 (active)
normalized growth (S. cerevisiae deletion strains, locus YOR290C, strain snf2, hits give low values): 1.02
normalized growth (S. cerevisiae deletion strains, locus YOR316C, strain cot1, hits give low values): 1.01
normalized growth (S. cerevisiae deletion strains, locus YPL051W, strain arl3, hits give low values): 1
normalized growth (S. cerevisiae deletion strains, locus YPL078C, strain atp4, hits give low values): 1.02
normalized growth (S. cerevisiae deletion strains, locus YPL106C, strain sse1, hits give low values): 1.04
normalized growth (S. cerevisiae deletion strains, locus YPL240C, strain hsp82, hits give low values): 1
normalized growth (S. cerevisiae deletion strains, locus YPL241C, strain CIN2, hits give low values): 1
normalized growth (S. cerevisiae deletion strains, locus YPL256C, strain CLN2, hits give low values): 1.04
normalized growth (S. cerevisiae deletion strains, locus YPR119W, strain clb2, hits give low values): 1.01
normalized growth (S. cerevisiae deletion strains, locus YPR141C, strain kar3, hits give low values): 1.01
normalized growth (S. cerevisiae deletion strains, locus YPR163C, strain tif3, hits give low values): 1.02
normalized growth (S. cerevisiae deletion strains, locus YPR167C, strain met16, hits give low values): 1.02
normalized growth (S. cerevisiae deletion strains, strain wtn01, hits give low values): 1.01
normalized growth (S. cerevisiae strains, strain wild type, hits give low values): 1
